PubChem BioAssay (Tox21)
Values joined by “and” are separate entries in the source; they are usually repeats but may differ in a detail not shown here. Equal entries are not always repeated. Inconclusive results are not listed. Active and inactive are the calls of the source. Unless noted, the call rests on the fitted dose curve; in most records, active means well fitted curve in the direction sought with a large enough effect in the repeat runs; inconclusive means weak or mixed curves; inactive means no such curve, though single readings can be large; an effect the other way counts as inactive or inconclusive.

Experiments:
[1] = qHTS assay to identify small molecule antagonists of the estrogen receptor alpha (ER-alpha) signaling pathway using the BG1 cell line in the presence of 0.1 nM 17-beta-estradiol - cell viability counter screen (AID 1259241); further: nearly all actives have a fitted effect of over 40% in size
Outline: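 VM7Luc4E2 cells (endogenous full-length ER-alpha, 4xERE-luciferase), cultured 5 days in charcoal-stripped serum, exposed to compounds with 0.1 nM 17beta-estradiol (final) for 22 hr at 37C. Viability read in same wells as live-cell protease fluorescence after 30 min.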

[2] = qHTS assay to identify small molecule antagonists of the androgen receptor (AR) signaling pathway using the MDA cell line in the presence of 0.5 nM R1881 - cell viability counter screen (AID 1259242); further: nearly all actives have a fitted effect of over 45% in size
Outline: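 Live-cell protease activity was measured by CellTiter-Fluor fluorescence after 30 min. Before that, MDA-kb2 MMTV-luciferase cells had 16 hr at 37C without CO2, exposed to test compounds and 0.5 nM R1881 final.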

[3] = molecular target: Androgen receptor (Homo sapiens) (UniProt P10275); assay: qHTS assay to identify small molecule antagonists of the androgen receptor (AR) signaling pathway using the MDA cell line in the presence of 0.5 nM R1881 (AID 1259243); further: nearly all actives have a fitted effect of over 50% in size
Chain of Androgen receptor (Homo sapiens) (P10275 whole entry, looked up): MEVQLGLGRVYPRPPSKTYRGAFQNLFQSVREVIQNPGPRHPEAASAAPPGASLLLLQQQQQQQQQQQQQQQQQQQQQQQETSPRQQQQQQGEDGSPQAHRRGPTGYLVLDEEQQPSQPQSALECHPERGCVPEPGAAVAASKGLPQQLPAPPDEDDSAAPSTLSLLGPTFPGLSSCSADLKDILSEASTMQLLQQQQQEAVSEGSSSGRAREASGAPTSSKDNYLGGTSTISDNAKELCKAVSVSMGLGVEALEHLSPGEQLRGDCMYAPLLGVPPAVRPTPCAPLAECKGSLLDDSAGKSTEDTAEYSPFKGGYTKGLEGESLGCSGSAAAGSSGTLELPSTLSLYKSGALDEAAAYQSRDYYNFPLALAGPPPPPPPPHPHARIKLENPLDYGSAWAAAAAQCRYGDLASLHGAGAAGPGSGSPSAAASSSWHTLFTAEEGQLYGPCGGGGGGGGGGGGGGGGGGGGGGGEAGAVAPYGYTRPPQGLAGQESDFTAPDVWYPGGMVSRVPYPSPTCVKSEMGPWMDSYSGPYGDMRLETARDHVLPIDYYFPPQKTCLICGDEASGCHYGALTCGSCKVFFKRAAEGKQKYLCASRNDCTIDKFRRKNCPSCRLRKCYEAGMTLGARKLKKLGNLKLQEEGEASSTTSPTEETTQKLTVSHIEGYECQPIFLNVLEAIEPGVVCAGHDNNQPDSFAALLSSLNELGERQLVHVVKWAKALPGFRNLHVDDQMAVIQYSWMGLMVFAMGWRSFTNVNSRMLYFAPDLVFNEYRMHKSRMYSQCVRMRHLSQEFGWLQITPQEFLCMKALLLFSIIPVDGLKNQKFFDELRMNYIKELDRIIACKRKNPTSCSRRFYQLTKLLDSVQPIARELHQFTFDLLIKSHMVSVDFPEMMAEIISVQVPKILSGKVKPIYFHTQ
Outline: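 Luminescent reporter readout (ONE-Glo, 30 min, room temperature) after 16 hr co-treatment of MDA-kb2 cells with test compounds and 0.5 nM R1881 final, at 37C without CO2. The MMTV-driven luciferase responds to both AR and GR.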

[4] = qHTS assay to identify small molecule phospholipidosis (PLD) inducers (AID 1259344; active means well fitted curve in the direction sought with a large enough effect; an effect the other way counts as inactive or inconclusive)
Outline: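 Accumulated phospholipid, stained red by LipidTOX during 24 h compound treatment of HepG2 cells at 37 C, is quantified from images as pit number and intensity, normalised per cell using Hoechst-stained nuclei.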

[5] = qHTS assay to identify small molecule HDAC inhibitors (AID 1259364); further: top concentration of the series differs between compounds; nearly all actives have a fitted effect of over 45% in size
Outline: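 Luminescence read after 30 min room-temperature HDAC-Glo incubation measures cellular class I/II HDAC activity. Compounds were applied for 2 hr at 37 C to HCT-116 wild-type cells seeded the day before.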

[6] = qHTS assay to identify small molecule agonists of the sonic hedgehog signaling (Shh) pathway - cell viability counter screen (AID 1259366); further: nearly all actives have a fitted effect of over 50% in size
Outline: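 NIH/3T3-derived Gli1-Luc reporter cells, 2,000 per well, received compound after 4 h and were treated about 23 h at 37C. Viability measured in the same wells by CellTiter-Fluor fluorescence after 1 h.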

[7] = qHTS assay to identify small molecule antagonists of the sonic hedgehog signaling (Shh) pathway - cell viability counter screen (AID 1259367); further: nearly all actives have a fitted effect of over 55% in size
Outline: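 CellTiter-Fluor signal in conditioned medium-stimulated 3T3 Gli1-Luc cells, 23 hr compound exposure, 37C.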

[8] = qHTS assay to identify small molecule agonists of the sonic hedgehog signaling (Shh) pathway (AID 1259368; calls by dose curve;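 further: NIH/3T3-derived 3T3Gli1-Luc cells carrying a stable Gli1-driven firefly luciferase reporter; series mostly up to about 92 µM; nearly all actives have a fitted effect of over 15% in size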)
Outline: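 Luminescence was read after 30 min at room temperature with luciferase reagent. Before that, 3T3Gli1-Luc cells (NIH/3T3 clone, stable Gli1-Luc reporter; 2,000/well) were exposed to compounds for 24 hr at 37C, 5% CO2, compounds being added 4 hr post-plating.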

[9] = qHTS assay to identify small molecule agonists of the androgen receptor (AR) signaling pathway in the presence of an antagonist - cell viability counter screen (AID 1259379);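 further: MDA-kb2 human breast cancer cells carrying an MMTV luciferase reporter; series mostly up to about 92 µM; nearly all actives have a fitted effect of over 25% in size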
Outline: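 Cytotoxicity counter-screen run in the same wells as the nilutamide-challenged (3.0 µM final) AR agonist assay in MDA-kb2 cells. Compounds tested at 15 concentrations for 16 h, 37 °C without CO2; CellTiter-Fluor fluorescence read.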

[10] = molecular target: Androgen receptor (Homo sapiens) (UniProt P10275); assay: qHTS assay to identify small molecule agonists of the androgen receptor (AR) signaling pathway in the presence of an antagonist (AID 1259381; calls by dose curve; further: nearly all actives have a fitted effect of over 15% in size)
Outline: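 Agonist-mode confirmation run against 3.0 uM final nilutamide: compounds titrated at 15 concentrations onto MDA-kb2 MMTV-luciferase reporter cells. Luminescence measured with ONE-Glo following 16 hr incubation, 37C, 0% CO2.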

[11] = qHTS assay to identify small molecule antagonists of the estrogen receptor beta (ER-beta) signaling pathway - cell viability counter screen (AID 1259382);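 further: HEK293T cells carrying ER-beta-UAS-bla reporter stimulated with estradiol; series mostly up to about 92 µM; nearly all actives have a fitted effect of over 55% in size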
Outline: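 Cytotoxicity was measured in the same wells by CellTiter-Glo luminescence after 30 min at room temperature. Cells were ER-beta-bla HEK293T in charcoal-stripped serum, given compound together with 1 nM E2 and incubated 16 h at 37C.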

[12] = molecular target: Thyrotropin receptor (Homo sapiens) (UniProt P16473); assay: qHTS assay to identify small molecule antagonists of the thyroid stimulating hormone receptor (TSHR) signaling pathway (AID 1259385; calls by dose curve; further: nearly all actives have a fitted effect of over 20% in size)
Chain of Thyrotropin receptor (Homo sapiens) (P16473 whole entry, looked up): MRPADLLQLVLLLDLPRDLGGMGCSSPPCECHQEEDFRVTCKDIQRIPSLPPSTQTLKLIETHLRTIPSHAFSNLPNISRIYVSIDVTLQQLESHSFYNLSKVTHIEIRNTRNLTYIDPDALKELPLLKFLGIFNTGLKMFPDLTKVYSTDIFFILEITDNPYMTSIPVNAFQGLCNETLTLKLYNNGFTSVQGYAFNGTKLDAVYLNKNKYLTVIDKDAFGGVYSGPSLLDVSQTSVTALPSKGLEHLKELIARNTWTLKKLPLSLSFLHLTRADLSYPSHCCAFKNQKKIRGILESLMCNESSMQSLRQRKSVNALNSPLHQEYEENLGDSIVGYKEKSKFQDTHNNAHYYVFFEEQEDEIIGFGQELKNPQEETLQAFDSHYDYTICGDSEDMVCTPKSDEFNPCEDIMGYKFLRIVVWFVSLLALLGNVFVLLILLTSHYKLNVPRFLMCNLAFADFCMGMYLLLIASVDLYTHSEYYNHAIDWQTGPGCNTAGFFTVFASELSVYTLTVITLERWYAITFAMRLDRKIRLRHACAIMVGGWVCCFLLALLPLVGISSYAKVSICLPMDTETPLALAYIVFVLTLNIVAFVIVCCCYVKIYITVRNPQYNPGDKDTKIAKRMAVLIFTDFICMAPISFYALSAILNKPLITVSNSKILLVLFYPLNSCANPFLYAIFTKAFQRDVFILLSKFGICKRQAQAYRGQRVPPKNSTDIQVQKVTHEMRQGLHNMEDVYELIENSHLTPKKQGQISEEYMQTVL
Outline: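 Antagonist mode: compound-treated TSHR-expressing HEK293 cells were stimulated with 1.5 ng/mL TSH (final) in presence of Ro20-1724 for 30 min at RT. HTRF cAMP detection after 1 h; each compound tested at 15 concentrations, triplicate.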

[13] = qHTS assay to identify small molecule HDAC inhibitors - cell viability counter screen (AID 1259365); further: series mostly up to about 92 µM; nearly all actives have a fitted effect of over 50% in size
Outline: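 Wild-type HCT-116 cells, 1,500/well, cultured overnight, then compound-treated 2 h at 37 C. Viability measured as ATP luminescence with CellTiter-Glo after 30 min at room temperature.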

[14] = qHTS assay to identify small molecule antagonists of the sonic hedgehog signaling (Shh) pathway (AID 1259369; calls by dose curve; further: nearly all actives have a fitted effect of over 45% in size)
Outline: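 Antagonist mode: compound added to 3T3 Gli1-Luc cells followed by conditioned-medium stimulation, 24 h at 37 C, 5% CO2. Inhibition taken as loss of Gli1-driven luciferase luminescence.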

[15] = molecular target: Estrogen receptor beta (Homo sapiens) (UniProt Q92731); assay: qHTS assay to identify small molecule agonists of the estrogen receptor beta (ER-beta) signaling pathway (AID 1259377; active means well fitted activation curve with a large enough effect in the signal ratio in the repeat runs, not every such curve was filed as active; the % refers to the signal ratio)
Chain of Estrogen receptor beta (Homo sapiens) (Q92731 whole entry, looked up): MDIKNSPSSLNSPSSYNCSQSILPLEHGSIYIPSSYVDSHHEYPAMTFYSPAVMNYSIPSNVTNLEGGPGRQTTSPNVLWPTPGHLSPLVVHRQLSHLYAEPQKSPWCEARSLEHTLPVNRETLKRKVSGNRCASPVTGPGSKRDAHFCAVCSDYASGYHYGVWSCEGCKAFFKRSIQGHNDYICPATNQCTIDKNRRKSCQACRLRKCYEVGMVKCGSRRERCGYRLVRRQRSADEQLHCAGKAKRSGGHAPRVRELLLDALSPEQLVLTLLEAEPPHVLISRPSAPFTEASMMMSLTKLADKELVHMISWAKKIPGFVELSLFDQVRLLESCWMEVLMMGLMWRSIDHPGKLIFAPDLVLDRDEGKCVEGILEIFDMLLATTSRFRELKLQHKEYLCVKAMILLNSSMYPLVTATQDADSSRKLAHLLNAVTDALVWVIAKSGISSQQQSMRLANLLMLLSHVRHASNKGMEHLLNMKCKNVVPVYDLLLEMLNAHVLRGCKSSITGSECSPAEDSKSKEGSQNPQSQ
Outline: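 ER-beta-UAS-bla HEK293T cells in medium with 2% charcoal-stripped FBS were exposed to compounds for 16 h at 37C. Beta-lactamase reporter activity was read as fluorescence after 2 h with LiveBLAzer B/G FRET substrate at room temperature.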

[16] = molecular target: Estrogen receptor beta (Homo sapiens) (UniProt Q92731); assay: qHTS assay to identify small molecule antagonists of the estrogen receptor beta (ER-beta) signaling pathway (AID 1259378; active means well fitted inhibition curve with a large enough effect in the signal ratio in the repeat runs, not every such curve was filed as active; the % refers to the signal ratio; further: potency means the concentration at half of the fitted maximal effect)
Outline: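 Antagonist mode: compounds added to beta-lactamase reporter HEK293T ER-beta-UAS cells stimulated with E2 (1nM final), 16 hr at 37C. LiveBLAzer B/G FRET substrate, 2 hours room temperature, fluorescence read-out.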

[17] = qHTS assay to identify small molecule agonists of the estrogen receptor beta (ER-beta) signaling pathway - cell viability counter screen (AID 1259380); further: nearly all actives have a fitted effect of over 30% in size; further: potency means the concentration at half of the fitted maximal effect
Outline: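 Cell viability counter screen: CellTiter-Glo luminescence (30 min, room temperature) measured in the same wells as the beta-lactamase readout, after 16 hr compound exposure at 37C of ER-beta-bla HEK293T cells in 2% charcoal-stripped FBS medium.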

[18] = molecular target: Estrogen receptor (Homo sapiens) (UniProt P03372); assay: qHTS assay to identify small molecule antagonists of the estrogen receptor alpha (ER-alpha) signaling pathway using the BG1 cell line in the presence of 0.1 nM 17-beta-estradiol (AID 1259244); further: nearly all actives have a fitted effect of over 50% in size
Chain of Estrogen receptor (Homo sapiens) (P03372 whole entry, looked up): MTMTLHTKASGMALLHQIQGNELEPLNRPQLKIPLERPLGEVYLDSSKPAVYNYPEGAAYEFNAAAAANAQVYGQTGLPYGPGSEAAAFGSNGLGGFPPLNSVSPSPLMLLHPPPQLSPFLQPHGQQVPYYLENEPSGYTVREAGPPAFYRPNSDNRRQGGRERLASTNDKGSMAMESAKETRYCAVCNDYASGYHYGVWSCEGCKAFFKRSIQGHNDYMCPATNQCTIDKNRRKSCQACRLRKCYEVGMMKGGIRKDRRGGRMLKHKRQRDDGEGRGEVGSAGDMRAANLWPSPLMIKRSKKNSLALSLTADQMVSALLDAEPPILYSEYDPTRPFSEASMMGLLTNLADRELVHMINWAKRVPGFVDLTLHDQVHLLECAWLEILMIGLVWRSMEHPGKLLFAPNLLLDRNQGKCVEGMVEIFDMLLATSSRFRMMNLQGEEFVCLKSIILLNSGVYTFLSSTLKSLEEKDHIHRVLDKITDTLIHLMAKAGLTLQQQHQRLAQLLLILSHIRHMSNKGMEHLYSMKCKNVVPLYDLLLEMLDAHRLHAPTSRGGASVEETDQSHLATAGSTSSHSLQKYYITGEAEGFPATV
Outline: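 Luciferase luminescence (ONE-Glo, 30 min at room temperature) was read after 22 hr at 37C exposure to compounds plus 17beta-estradiol at 0.1 nM final. Cells were VM7Luc4E2 with endogenous ER-alpha and an ERE-driven luciferase, pre-cultured 5 days in hormone-depleted medium.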

[19] = molecular target: Estrogen receptor (Homo sapiens) (UniProt P03372); assay: qHTS assay to identify small molecule agonists of the estrogen receptor alpha (ER-alpha) signaling pathway in the presence of an antagonist (AID 1259383; calls by dose curve; further: top concentration of the series differs between compounds; nearly all actives have a fitted effect of over 15% in size)
Outline: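 Agonist-mode confirmation run in the presence of 10.0nM (final) ICI-182,780 antagonist. The reporter was ERE-driven luciferase in VM7Luc4E2 cells, grown in charcoal-stripped serum. Cells were exposed to 15-concentration compound series for 22hr, then ONE-Glo luminescence was read.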

[20] = qHTS assay to identify small molecule agonists or antagonists of the thyroid stimulating hormone receptor (TSHR) signaling pathway - wild type cell line counter screen (AID 1259384; calls by dose curve)
Outline: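 Counter screen in untransfected Hek293: compounds (15-point titration, triplicate) plus phosphodiesterase inhibitor Ro20-1724 added after 18 h plating; 30 min RT. Intracellular cAMP via competitive d2/cryptate immunoassay, 1 h incubation.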

Measured: Potency

CC(C)=CC1C(C(=O)OCN2C(=O)C3=C(CCCC3)C2=O)C1(C)C (configuration not stated)
inactive: [1] | [2] | [3] | [4] | [5] | [6] | [7] | [8] | [9] | [10] | [11] | [12]

Clc1cccc(C(Cl)(Cl)Cl)n1
inactive: [1] | [2] | [3] | [5] | [13] | [6] | [7] | [8] | [14] | [15] | [16] | [9] | [17] | [10] | [11] | [12]

CCCCCCCCCc1ccc(O)cc1
inactive: [1] | [2] | [18] | [5] | [13] | [6] | [7] | [8] | [15] | [9] | [19] | [20] | [12]
active: [16] 19.5 µM | [17] 13.8 µM and 43.3 µM

S=c1[nH]c2ccccc2[nH]1
inactive: [1] | [2] | [3] | [5] | [6] | [7] | [8] | [14] | [15] | [16] | [9] | [17] | [10] | [11] | [20] | [12]

ClC(Cl)(Cl)c1ccccc1
inactive: [1] | [2] | [18] | [5] | [13] | [6] | [7] | [8] | [15] | [16] | [9] | [17] | [11] | [19] | [20] | [12]

O=C1CCCO1
inactive: [1] | [2] | [3] | [5] | [13] | [6] | [7] | [8] | [14] | [15] | [16] | [9] | [17] | [10] | [11] | [20] | [12]
